{
  "source": "ChEMBL document CHEMBL3433997",
  "about": "“St. Jude Leishmania screening dataset” (2016)",
  "type_in_all_cases": "functional",
  "key": {"[1]": {"target": "Solute carrier family 2, facilitated glucose transporter member 1 (Homo sapiens) (UniProt P11166)", "sequence (P11166 whole entry)": "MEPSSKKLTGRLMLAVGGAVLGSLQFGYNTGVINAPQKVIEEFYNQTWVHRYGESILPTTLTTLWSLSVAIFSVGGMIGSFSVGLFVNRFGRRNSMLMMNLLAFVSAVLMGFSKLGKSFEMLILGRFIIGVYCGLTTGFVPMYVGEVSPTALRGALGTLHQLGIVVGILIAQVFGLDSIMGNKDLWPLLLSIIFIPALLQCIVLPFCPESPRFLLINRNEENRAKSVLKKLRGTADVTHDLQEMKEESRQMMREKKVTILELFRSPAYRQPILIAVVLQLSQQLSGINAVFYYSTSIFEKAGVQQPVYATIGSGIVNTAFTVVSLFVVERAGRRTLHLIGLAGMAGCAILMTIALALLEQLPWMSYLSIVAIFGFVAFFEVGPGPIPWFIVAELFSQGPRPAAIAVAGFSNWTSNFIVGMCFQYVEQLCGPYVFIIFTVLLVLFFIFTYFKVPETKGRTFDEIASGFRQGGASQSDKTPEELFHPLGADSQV", "experiment": "ST_JUDE_LEISH: Cytotoxicity at 2uM final concentration against transgenic Leishmania Mexicana promastigotes LmGLUT1 that are glucose transport deficient and complemented with the human glucose transporter GLUT1. Activity is measured by DNA content using SYBR green in vitro"}, "[2]": {"target": "Hexose transporter 1 (Plasmodium falciparum) (UniProt O97467)", "experiment": "ST_JUDE_LEISH: Cytotoxicity at 2uM final concentration against transgenic Leishmania Mexicana promastigotes LmPfHT that are glucose transport deficient and complemented with the Plasmodium falciparum hexose transporter. Activity is measured by DNA content using SYBR green in vitro"}, "[3]": {"target": "Glucose transporter (Leishmania mexicana) (UniProt O61059)", "experiment": "ST_JUDE_LEISH: Cytotoxicity at 2uM final concentration against transgenic Leishmania Mexicana promastigotes LmGT2 that are glucose transport deficient and complemented with the L. Mexicana glucose transporter 2. Activity is measured by DNA content using SYBR green in vitro"}},
  "data": [
    {"smiles": "CN=c1nc(NN=Cc2ccccc2Cl)[nH]c(=Nc2cccc(C(F)(F)F)c2)[nH]1", "values": [
      {"measurement": "inhibition", "setting": "[1]", "result": 8.53, "unit": "%"},
      {"measurement": "inhibition", "setting": "[2]", "result": 8.1, "unit": "%"},
      {"measurement": "inhibition", "setting": "[3]", "result": 4.76, "unit": "%"}
    ]},
    {"smiles": "Cc1cc(NC(=O)Nc2ccc(N(C)C)cc2)c2cc(Cl)ccc2n1", "values": [
      {"measurement": "inhibition", "setting": "[1]", "result": 1.15, "unit": "%"},
      {"measurement": "inhibition", "setting": "[2]", "result": 0.69, "unit": "%"},
      {"measurement": "inhibition", "setting": "[3]", "result": 0.88, "unit": "%"}
    ]},
    {"smiles": "COc1cc(Cc2cnc(N)nc2N)cc(OCCCC(=O)O)c1OC", "values": [
      {"measurement": "inhibition", "setting": "[1]", "result": 2.98, "unit": "%"},
      {"measurement": "inhibition", "setting": "[2]", "result": 1.62, "unit": "%"},
      {"measurement": "inhibition", "setting": "[3]", "result": 1.78, "unit": "%"}
    ]},
    {"smiles": "COc1ccc(-c2ccccc2CNc2nc(NCCc3ccc(O)cc3)nc(N3CCNCC3)n2)cc1", "values": [
      {"measurement": "inhibition", "setting": "[1]", "result": -2.91, "unit": "%"},
      {"measurement": "inhibition", "setting": "[2]", "result": -0.55, "unit": "%"},
      {"measurement": "inhibition", "setting": "[3]", "result": 0.12, "unit": "%"}
    ]},
    {"smiles": "CC(=O)N(C)C1CCN(Cc2cccc(-c3ccc(-c4nc5cc(C(F)(F)F)ccc5[nH]4)cc3)c2)C1", "note": "(stereo unspecified)", "values": [
      {"measurement": "inhibition", "setting": "[1]", "result": 2.39, "unit": "%"},
      {"measurement": "inhibition", "setting": "[2]", "result": -4.29, "unit": "%"},
      {"measurement": "inhibition", "setting": "[3]", "result": 3.1, "unit": "%"}
    ]},
    {"smiles": "COc1ccccc1CNC(=O)C(=O)Nc1c(-c2ccccc2)[nH]c2ccccc12", "values": [
      {"measurement": "inhibition", "setting": "[1]", "result": -3.25, "unit": "%"},
      {"measurement": "inhibition", "setting": "[2]", "result": -4.12, "unit": "%"},
      {"measurement": "inhibition", "setting": "[3]", "result": -1.57, "unit": "%"}
    ]},
    {"smiles": "O=C(Nc1cccc(OC2CCN(Cc3ccsc3)CC2)c1)c1ccc(C(F)(F)F)cc1", "values": [
      {"measurement": "inhibition", "setting": "[1]", "result": 0.75, "unit": "%"},
      {"measurement": "inhibition", "setting": "[2]", "result": -0.04, "unit": "%"},
      {"measurement": "inhibition", "setting": "[3]", "result": -1.05, "unit": "%"}
    ]},
    {"smiles": "CN(C)CCOc1ccc2c(=O)cc(CCc3cccc(F)c3F)n(CC(=O)N(C)Cc3ccc(-c4ccc(C(F)(F)F)cc4)cc3)c2c1", "values": [
      {"measurement": "inhibition", "setting": "[1]", "result": -1.05, "unit": "%"},
      {"measurement": "inhibition", "setting": "[2]", "result": -0.55, "unit": "%"},
      {"measurement": "inhibition", "setting": "[3]", "result": 0.06, "unit": "%"}
    ]},
    {"smiles": "CN1C(C)(C)CC(NC(=O)c2ccc(-c3nc4cc(Cl)c(Cl)cc4[nH]3)cc2)CC1(C)C", "values": [
      {"measurement": "inhibition", "setting": "[1]", "result": 2.52, "unit": "%"},
      {"measurement": "inhibition", "setting": "[2]", "result": 2.2, "unit": "%"},
      {"measurement": "inhibition", "setting": "[3]", "result": 2.38, "unit": "%"}
    ]},
    {"smiles": "CCOC(=O)c1cc(C(=O)NCCCCN2CCC(c3cn(C)c4ccccc34)CC2)ccc1-c1ccc(C(F)(F)F)cc1", "values": [
      {"measurement": "inhibition", "setting": "[1]", "result": 2.37, "unit": "%"},
      {"measurement": "inhibition", "setting": "[2]", "result": 2.2, "unit": "%"},
      {"measurement": "inhibition", "setting": "[3]", "result": 1.11, "unit": "%"}
    ]},
    {"smiles": "Cn1nccc1C(=O)NCCNCc1ccc(-c2ccc(-c3nc4ccccc4[nH]3)s2)cc1", "values": [
      {"measurement": "inhibition", "setting": "[1]", "result": 4.38, "unit": "%"},
      {"measurement": "inhibition", "setting": "[2]", "result": 3.81, "unit": "%"},
      {"measurement": "inhibition", "setting": "[3]", "result": 0.63, "unit": "%"}
    ]},
    {"smiles": "CCC(=O)c1cc(C(=O)NCCc2cccc(OC)c2)ccc1OC", "values": [
      {"measurement": "inhibition", "setting": "[1]", "result": 12.4, "unit": "%"},
      {"measurement": "inhibition", "setting": "[2]", "result": 11.3, "unit": "%"},
      {"measurement": "inhibition", "setting": "[3]", "result": 11.3, "unit": "%"}
    ]},
    {"smiles": "Cc1ccc(-c2cc(C(=O)Nc3ccc(S(=O)(=O)N(C)Cc4ccccc4)cc3)[nH]n2)c(O)c1", "values": [
      {"measurement": "inhibition", "setting": "[1]", "result": 0.95, "unit": "%"},
      {"measurement": "inhibition", "setting": "[2]", "result": 0.3, "unit": "%"},
      {"measurement": "inhibition", "setting": "[3]", "result": 1.49, "unit": "%"}
    ]},
    {"smiles": "Cc1nc2ccc(NC(=O)c3cc(S(=O)(=O)N(C)C)ccc3Cl)cc2s1", "values": [
      {"measurement": "inhibition", "setting": "[1]", "result": 10.4, "unit": "%"},
      {"measurement": "inhibition", "setting": "[2]", "result": 10.6, "unit": "%"},
      {"measurement": "inhibition", "setting": "[3]", "result": 10.1, "unit": "%"}
    ]},
    {"smiles": "CCCOc1cc(OCCC)cc(-c2cc(=O)c3ccccc3[nH]2)c1", "values": [
      {"measurement": "inhibition", "setting": "[1]", "result": 0.94, "unit": "%"},
      {"measurement": "inhibition", "setting": "[2]", "result": 6.37, "unit": "%"},
      {"measurement": "inhibition", "setting": "[3]", "result": 3.56, "unit": "%"}
    ]},
    {"smiles": "Cc1ccc2[nH]c3c(NCCN(C)C)ncnc3c2c1", "values": [
      {"measurement": "inhibition", "setting": "[1]", "result": 0.53, "unit": "%"},
      {"measurement": "inhibition", "setting": "[2]", "result": 1.24, "unit": "%"},
      {"measurement": "inhibition", "setting": "[3]", "result": -0.07, "unit": "%"}
    ]},
    {"smiles": "Cc1ccc(NC(=O)c2ccc(CN3CCCN(CCC(C)C)CC3)cc2)cc1F", "values": [
      {"measurement": "inhibition", "setting": "[1]", "result": 7.11, "unit": "%"},
      {"measurement": "inhibition", "setting": "[2]", "result": 7.04, "unit": "%"},
      {"measurement": "inhibition", "setting": "[3]", "result": 9.05, "unit": "%"}
    ]},
    {"smiles": "CN1CCCN(Cc2ccc(-c3cccc(NC(=O)c4cccc(Cl)c4)c3)cc2)CC1", "values": [
      {"measurement": "inhibition", "setting": "[1]", "result": 16.5, "unit": "%"},
      {"measurement": "inhibition", "setting": "[2]", "result": 9.2, "unit": "%"},
      {"measurement": "inhibition", "setting": "[3]", "result": 9.24, "unit": "%"}
    ]},
    {"smiles": "COc1ccc(C(=O)N2CCc3cc4nccc(N5CCN6CCC[C@H]6C5)c4cc32)cc1", "values": [
      {"measurement": "inhibition", "setting": "[1]", "result": 2.59, "unit": "%"},
      {"measurement": "inhibition", "setting": "[2]", "result": 3.64, "unit": "%"},
      {"measurement": "inhibition", "setting": "[3]", "result": 4.3, "unit": "%"}
    ]},
    {"smiles": "Cc1noc(C)c1-c1cccc(CNCc2cccc(-c3cccc(-c4nc5ccccc5[nH]4)c3)c2)c1", "values": [
      {"measurement": "inhibition", "setting": "[1]", "result": 0.14, "unit": "%"},
      {"measurement": "inhibition", "setting": "[2]", "result": 1.29, "unit": "%"},
      {"measurement": "inhibition", "setting": "[3]", "result": 0.09, "unit": "%"}
    ]},
    {"smiles": "CC1CN(c2ccnc3ccc(Sc4ccc(Oc5ccccc5)cc4)cc23)CC(C)N1", "note": "(stereo unspecified)", "values": [
      {"measurement": "inhibition", "setting": "[1]", "result": 0.07, "unit": "%"},
      {"measurement": "inhibition", "setting": "[2]", "result": 2.41, "unit": "%"},
      {"measurement": "inhibition", "setting": "[3]", "result": -0.77, "unit": "%"}
    ]},
    {"smiles": "Cc1cccc(C(=O)N2CCN(Cc3cccc(NC(=O)c4ccco4)c3)CC2)c1", "values": [
      {"measurement": "inhibition", "setting": "[1]", "result": -1.31, "unit": "%"},
      {"measurement": "inhibition", "setting": "[2]", "result": 1.48, "unit": "%"},
      {"measurement": "inhibition", "setting": "[3]", "result": 1.47, "unit": "%"}
    ]}
  ]
}
